Assay outcomes deposited in PubChem BioAssay by National Center for Advancing Translational Sciences (NCATS).
Lamin A splicing: LMNA splicing modulation | HeLa LMNA splicing GFP/RFP minigene ratio, 48 h | Potency, µM (titrated, usually from 46.1 µM), usual class: inhibitors | actives 0.01% (n = 200,000) | AID 1487; active = well fitted inhibition curve with a large enough effect in the signal ratio, with a control signal flat, not every such curve was filed as active; inconclusive = small, poorly fitted or top-dose-only effect, or effect the other way, or a change in a side signal; the % refers to the signal ratio
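Read-out is the ratio of GFP to DsRed2 object intensity, acquired by 488 nm laser-scanning cytometry on HeLa lamin A-EGFP minigene reporter cells. Compound incubation 48 hrs at 37 °C in Opti-MEM with 2% FBS; DMSO 0.5% final.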
Luc counter: counter-screen: inhibitors of Kinase-Glo firefly luciferase; Q27757; Kinase-Glo luciferase, ATP luminescence, 8 min; Potency, µM (doses to about 38.3 µM), usual class: inhibitors; actives 0.28% (n = 200,000); AID 1379; active = well fitted inhibition curve with a large enough effect; inconclusive = small, poorly fitted or top-dose-only effect; also: nearly all actives have a fitted effect of over 60% in size
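Kinase-Glo luciferase light output from ATP and luciferin was measured with 10 uM ATP, within the enzyme's linear range. Buffer: 50 mM imidazole pH 7.2, 50 mM KCl, 7 mM MgCl2, 0.01% Tween 20, 0.05% BSA; luminescence read after 8 min at ambient temperature.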
HPGD block: HPGD (human) dehydrogenase inhibition; P15428; purified HPGD, NADH fluorescence kinetic, PGE2 substrate; Potency, µM, usual class: inhibitors; actives 4.3% (n = 150,000)
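NADH formation kinetics: reaction with 30 uM PGE2 and 1 mM NAD+ (final), 20 nM enzyme, Tris-HCl pH 8 with Tween 20, after 15 min compound preincubation at room temperature. Fluorescence change, last versus first of five reads.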
ALDH1A1 block: inhibitors of human aldehyde dehydrogenase 1A1; P00352; Purified ALDH1A1, NADH fluorescence, propionaldehyde substrate; Potency, µM (series often up to 75.3 µM), actives largely listed as inhibitors; actives 7.3% (n = 220,000); AID 1030
Target sequence (P00352 whole entry, looked up): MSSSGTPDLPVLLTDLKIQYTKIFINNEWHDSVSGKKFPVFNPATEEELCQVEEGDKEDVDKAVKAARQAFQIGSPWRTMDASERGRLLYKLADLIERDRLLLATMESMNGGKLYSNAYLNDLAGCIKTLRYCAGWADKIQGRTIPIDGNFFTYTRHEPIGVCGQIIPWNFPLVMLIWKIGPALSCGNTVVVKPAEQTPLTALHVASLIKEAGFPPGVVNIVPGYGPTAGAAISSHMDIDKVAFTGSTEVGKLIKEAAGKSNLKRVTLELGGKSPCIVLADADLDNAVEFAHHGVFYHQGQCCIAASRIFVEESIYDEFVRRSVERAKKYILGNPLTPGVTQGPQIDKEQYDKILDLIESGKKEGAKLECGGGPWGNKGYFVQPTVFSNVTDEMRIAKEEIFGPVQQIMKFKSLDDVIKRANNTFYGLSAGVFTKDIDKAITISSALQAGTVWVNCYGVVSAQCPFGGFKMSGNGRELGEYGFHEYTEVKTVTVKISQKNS
PNC assembly inh: inhibitors of perinucleolar compartment assembly. AID 2417. PC3M PTB-GFP, PNC prevalence imaging, 16 h; active compounds read low. actives 3.1% (n = 140,000). activity change (PNC), negative = inhibition, % at 10 µM;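 active = readout at or below -70, meaning at least 70% loss of cells showing the perinucleolar compartment, a nuclear body marking cancer cells; inconclusive = readout between -30 and a set limit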
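PC3M cells stably expressing PTB-GFP, 750–1000 cells/well, treated 16 h at 37 °C with compound (23 nl of library stock), in duplicate. After paraformaldehyde fixation and Hoechst stain, imaged at 20x; PNC prevalence scored by image analysis.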
A number is an active result; – = inactive; ? = inconclusive; · = no result shown; ! = a repeat was not active; [ ] = remark or other dose. Compounds with a hit are over-represented: about 10% of the library has one in this group of screens. Unless noted, calls follow the shape of the dose curve; as a rule, active = well fitted inhibition curve with a large enough effect (not every such curve was filed as active); inconclusive = small, poorly fitted or top-dose-only effect, or another doubt; inactive = no such curve, though single readings can be large or run the other way.

SMILES | Lamin A splicing | Luc counter | HPGD block | ALDH1A1 block | PNC assembly inh
O=C1OCC(c2ccccc2)=C1c1ccc(S(=O)(=O)N2CCOCC2)s1 | – | – | ? | 20µM | –
CC(=O)C1=C(C)NC2=C(C(=O)c3ccccc32)C1c1ccccc1 (centres undefined) | – | – | · | ? | ·
CC(C)(C)NC(=O)C(c1ccncc1)N(C(=O)c1csnn1)C1CC1 (centres undefined) | – | – | – | 10µM | ?
Cc1cc(S(=O)(=O)N2CCCOC2CNC(=O)C(=O)NCc2ccco2)ccc1F (centres undefined) | · | – | · | 10µM | ·
COc1ccc(N(CC(=O)NCCSCc2ccco2)S(=O)(=O)c2ccccc2)cc1 | · | – | · | ? | ·
CCN(CC)C(=O)c1ccc(COc2ccccc2Cl)cc1 | – | – | 0.35µM | ? | ?
COc1cc(/C=C2\SC(=S)N(Nc3ccccc3)C2=O)ccc1O | – | – | – | 10µM | –
CCCCN(CCCC)C(=O)c1c[nH]c2ccc(S(=O)(=O)Nc3cccc(Cl)c3C)cc2c1=O | – | · | · | · | ·
COC(=O)c1ccc(-c2ccc(/C=N/N3C(=O)C4C5C=CC(CC5)C4C3=O)o2)cc1 (centres undefined) | · | – | · | – | ·
CCCOCC(C)O (centres undefined) | · | · | – | – | ·
Cc1nc2cncnc2n(C2CC2)c1=O | – | · | · | ? | ·
CC(Oc1ccccc1)C(=O)Nc1nc2c(s1)C(=O)CC(C)(C)C2 (centres undefined) | – | – | – | 14µM | ?
COc1cccc(CS(=O)(=O)c2nnnn2CC(C)C)c1 | · | – | – | ? | ·
O=C(Nc1nc2c(s1)CN(Cc1ccccc1)CC2)C1CCCC1 | · | – | · | ? | ·
O=C(c1cc2nc(C3CC3)cc(C(F)F)n2n1)N1CCOCC1 | – | – | 31.6µM | ? | ?
CON(c1nc(N(C)C)nc(N(C)C)n1)S(=O)(=O)c1ccccc1Cl | – | – | – | – | -100.0
O=C(O)CCCNC(=O)/C=C/c1ccco1 | · | · | · | 22µM | ·
Cc1oc(-c2ccc(Cl)cc2)cc1-c1nn2c(-c3ccoc3C)nnc2s1 | – | – | 25µM | 20µM | –
CC(C)Cn1nnnc1S(=O)(=O)CCc1ccccc1 | · | – | – | – | ·
COCCn1c(C)cc(C(=O)COC(=O)c2ccc3c(c2)NC(=O)CS3)c1C | – | – | – | – | –
CC(=O)Nc1nonc1-c1nnc(SCC(=O)Nc2cc(C)cc(C)c2)n1C | – | · | · | · | ·
O=[N+]([O-])c1ccccc1Oc1ccccc1Cl | – | – | 31.6µM | – | –
Cc1cc(C)n(CCOc2ccc(Cl)cc2Cl)n1 | – | – | 32µM | – | ?
COCCOC(=O)c1c(C)n(C)c2ccc(OC(=O)c3ccco3)cc12 | – | – | – | – | –
CC(=O)c1c(C)nc(-c2ccc(Cl)cc2)nc1N | · | – | · | 22.4µM | ·
SMILES | Lamin A splicing | Luc counter | HPGD block | ALDH1A1 block | PNC assembly inh
Cn1c(SCc2nc3ccccc3[nH]2)nnc1-c1ccccn1 | – | – | – | – | ?
O=C(O)/C=C/c1ccccc1 | – | · | · | · | ·
CCOc1ccc(C(=O)Nc2ccccc2-c2ccccc2)cc1Cl | –[0.0737 µM] | – | – | ? | –
CC(CC(=O)NC1CCCC1)c1ccccc1 (centres undefined) | – | – | 2.5µM | – | ?
CC(=O)NCCNc1ccc([N+](=O)[O-])cn1 | – | – | – | – | –
CC1CCCO1 (centres undefined) | · | · | – | – | ·
CC(=O)Oc1cccc(C)c1 | ? | – | – | – | ·
CCOC(=O)c1c(NC(=O)COC)sc2c1CCCC2 | – | – | – | ? | -84
O=C(Nc1ccc2c(c1)OCO2)C1CCCN1C(=O)OCc1ccccc1 (centres undefined) | – | – | – | ? | -126.5
O=C1CN(C(=O)CNCc2ccccc2Cl)c2ccccc2N1 | · | · | · | 20µM | ·
CCC(=O)C(C(=O)OC)[C@H](CCc1ccccc1)NC(=O)OC (some centres undefined) | · | – | – | – | ·
O=C(/C=C/c1ccc(O)c(O)c1)OC(Cc1ccc(O)c(O)c1)C(=O)O (centres undefined) | · | – | 22µM! | – | ·
CCN1C(=O)c2cccc3c(S(=O)(=O)NCCc4c[nH]c5ccccc45)ccc1c23 | – | – | – | 14µM | –
O=C(NCCC1=CCCCC1)C(=O)NCC1OCCCN1S(=O)(=O)c1cc(F)ccc1F (centres undefined) | – | – | · | – | ·
CCOC(=O)c1c(NC(=S)Nc2ccccc2)sc2c1CCN(CCc1ccccc1)C2 | – | – | – | ? | –
COc1ccccc1CN(Cc1c(Cl)cccc1Cl)S(=O)(=O)c1ccc(Br)cc1 | – | · | · | · | ·
Cc1ccc(NC(=S)Nc2ccc3nc(-c4ccccn4)c(-c4ccccn4)nc3c2)cc1C | – | – | – | 18µM | ?
Cc1c(Cl)ccc2c1NC(=O)[C@]21N[C@@H](CCC(N)=O)[C@H]2C(=O)N(c3ccc(F)cc3)C(=O)[C@H]21 | ? | – | – | 14µM | –
COc1ccc(C(=O)COC(=O)CNC(=O)C2CCCCC2)c(OC)c1 | – | – | 25µM | ? | –
N=c1n(-c2ccccc2)c(O)cc(=O)n1-c1ccccc1 | – | – | – | – | –
Cc1nc(=O)c(-c2ccccc2)c(C)n1-c1cccc(C(=O)O)c1 | – | · | · | – | -101
COc1ccc(OC)c(C(=O)COC(=O)CNC(=O)C2CCCCC2)c1 | – | – | – | – | –
CCOc1ccc(OCC)c(Nc2cc(C)nc3ncnn23)c1 | – | – | 4.5µM | – | –
CNC(=O)c1cc2c(s1)CCCCCC2 | – | – | – | ? | ?
COc1ccc(CNC(=O)c2ccc(Br)o2)cc1 | – | – | 25.1µM | 25.1µM | –
SMILES | Lamin A splicing | Luc counter | HPGD block | ALDH1A1 block | PNC assembly inh
O=c1c2c3c(sc2ncn1/N=C/c1ccc([N+](=O)[O-])o1)CCCC3 | – | – | – | 0.2µM | –
O=C(O)CCCCCNC(=O)/C=C/c1ccco1 | – | – | · | – | ·
O=C(NC(=S)N1CCN(c2ccc(Cl)cc2[N+](=O)[O-])CC1)c1cccs1 | ? | – | – | 7.9µM | -112
O=C(CN1CCN(c2ccccc2)CC1)Nc1ccccc1Cl | – | – | · | – | ·
Cc1cc(C)n(-c2ccc(C(=O)OCC(=O)Nc3ccc([N+](=O)[O-])cc3)cc2)n1 | – | – | – | – | ?
O=C(Nc1nc2c(s1)CN(Cc1ccccc1)CC2)c1c(F)cccc1F | – | – | · | 19µM | ·
C=CCOC(=O)N[C@H](c1ccccc1)C(C(C)=O)C(C)=O | · | – | – | – | ·
COc1ccc(C(=O)CC(c2ccccc2)C2CCCCC2=O)cc1 (centres undefined) | – | – | – | 0.5µM | –
COc1ccc2nc(SCC(=O)Nc3ccc(S(=O)(=O)Nc4onc(C)c4C)cc3)[nH]c2c1 | – | – | 18µM | ? | –
